The structures appear in SMILES notation. This is one part of the list. Inconclusive results are not listed. Calls of active or inactive are those of the source. Calls follow the shape of the dose curve; as a rule, active = well fitted inhibition curve with a large enough effect; inconclusive = small, poorly fitted or top-dose-only effect, or effect the other way; inactive = flat fitted curve, though single readings scatter.

Sequence of Pyruvate kinase PKM (Homo sapiens) (P14618 whole entry, looked up, canonical isoform): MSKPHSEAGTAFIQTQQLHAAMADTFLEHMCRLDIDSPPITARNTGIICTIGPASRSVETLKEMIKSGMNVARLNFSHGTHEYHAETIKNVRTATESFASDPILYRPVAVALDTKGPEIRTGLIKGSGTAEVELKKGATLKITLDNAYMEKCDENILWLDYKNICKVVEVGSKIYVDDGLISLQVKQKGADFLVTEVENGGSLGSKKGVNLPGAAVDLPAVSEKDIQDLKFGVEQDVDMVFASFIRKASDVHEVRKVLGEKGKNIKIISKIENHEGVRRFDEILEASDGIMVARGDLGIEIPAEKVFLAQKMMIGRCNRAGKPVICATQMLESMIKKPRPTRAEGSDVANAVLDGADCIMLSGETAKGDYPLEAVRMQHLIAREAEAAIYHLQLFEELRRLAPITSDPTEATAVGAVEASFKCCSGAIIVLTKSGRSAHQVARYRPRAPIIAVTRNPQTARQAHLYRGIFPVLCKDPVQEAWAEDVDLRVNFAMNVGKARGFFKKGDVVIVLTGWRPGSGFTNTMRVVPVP

This assay concerns the target Pyruvate kinase PKM (Homo sapiens) (UniProt P14618). Kind of assay: Secondary assay for Inhibitors of Human Pyruvate Kinase M2 isoform. Conditions: purified hPK-M2, LDH-coupled NADH fluorescence kinetic. The text has this:
NIH Chemical Genomics Center [NCGC] Matthew G. Vander Heiden, M.D., Ph.D. [Harvard Medical School, 77 Avenue Louis Pasteur, Boston, MA 02115] MLPCN Grant: 1 R03 MH085679-01 NCGC Assay Overview: Human pyruvate kinase muscle 2 (hPK-M2)enzyme was supplied as a highly purified (>95% pure) preparation from Harvard Medical School and a secondary assay was used to evaluate compounds. This assay couples the formation of pyruvate from hPK-M2 using lactate dehydrogenase (LDH) and NADH. The depletion of NADH is followed in a fluorescent-based kinetic assay that follows the formation of pyruvate to lactate, as catalyzed LDH (described by Hannaert et al., 2002)1 Pyruvate kinase substrates, PEP and ADP, were present in the assay at 0.1 mM and 4 mM respectively. In this kinetic assay initial rates were determined by following the fluorescence of NADH depletion.
NCGC Assay Protocol Summary: Three uL of substrate mix (final concentration, 50 mM Tris-Cl pH 8.0, 200 mM KCl, 15 mM MgCl2, 0.1 mM PEP, 4.0 mM ADP, and 0.2 mM NADH) was dispensed into black-solid 1536 well plates. 23 nL of compounds were delivered by a pin tool and 1 uL of enzyme mix (final concentrations, 10 nM hPK-M2 and 1 uM of LDH) was added. Plates were immediately placed in ViewLux (Perkin Elmer) and NADH fluorescence was determined at 30 second exposure intervals for between 3 and 6 minutes. Data were normalized to the basal signal.
Consider `Cc1ccc(-c2nc3ccccn3c2Nc2ccc(F)cc2)o1`, for which the Potency is 7.3 µM (active).
